# Reference: the supplement of paper PMC7184167
# Structures can show the parent of a compound that is named as a salt.
# Tested on: replication-induced senescent mouse newborn dermal fibroblasts (NBF)
# Test: relative cell viability of senescent cells (fraction); higher = less killing of senescent cells
# Conditions: 1 µM; 3 days
# Protocol: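 Replication-induced senescent newborn mouse skin fibroblasts (NBFs) in 24-well plates were treated with a Selleck FDA-approved drug library at 1 µM for 3 days.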
row,Structure (SMILES),relative cell viability
1,CCC[C@H](NC(=O)[C@@H]1[C@H]2CCC[C@H]2CN1C(=O)[C@@H](NC(=O)[C@@H](NC(=O)c1cnccn1)C1CCCCC1)C(C)(C)C)C(=O)C(=O)NC1CC1 [Telaprevir (VX-950)],0.411
2,CC(C)Cn1cnc2c(N)nc3ccccc3c21 [Imiquimod],0.273
3,O=c1[nH]c(=O)n([C@H]2C[C@H](O)[C@@H](CO)O2)cc1C(F)(F)F [Trifluridine],0.971
4,C=CC[N+]1([C@H]2C[C@H]3[C@@H]4CC[C@H]5C[C@H](O)[C@@H](N6CCOCC6)C[C@]5(C)[C@H]4CC[C@]3(C)[C@H]2OC(C)=O)CCCC1 [Rocuronium Bromide],0.939
5,COC(=O)C1=C(C)NC(C)=C(C(=O)OCC(C)C)C1c1ccccc1[N+](=O)[O-] (stereo not given) [Nisoldipine],1.12
6,CC(C)c1cc(C(=O)N2Cc3ccc(CN4CCN(C)CC4)cc3C2)c(O)cc1O,0.0951
7,CC(C)NCC(O)COc1ccc(COCCOC(C)C)cc1 (stereo not given) [Bisoprolol fumarate],0.929
8,CC(=O)OCC(=O)NCCCOc1cccc(CN2CCCCC2)c1 [Roxatidine Acetate HCl],0.897
9,COc1cc(Nc2ncc3c(n2)-c2ccc(Cl)cc2C(c2c(F)cccc2OC)=NC3)ccc1C(=O)O [Alisertib (MLN8237)],0.0819
10,COc1cnc(NS(=O)(=O)c2ccc(N)cc2)nc1 [Sulfameter],0.763
11,CC(C)(C)C(=O)OCOP(=O)(COCCn1cnc2c(N)ncnc21)OCOC(=O)C(C)(C)C [Adefovir Dipivoxil],0.924
12,O=C(/C=C/c1cccc(S(=O)(=O)Nc2ccccc2)c1)NO [Belinostat (PXD101)],0.941
13,Nc1cccc2c1C(=O)N(C1CCC(=O)NC1=O)C2=O (stereo not given) [Pomalidomide],1.19
14,OC(CNCC(O)C1CCc2cc(F)ccc2O1)C1CCc2cc(F)ccc2O1 (stereo not given) [Nebivolol],0.256
15,CC(=O)O[C@@]12CO[C@@H]1C[C@H](O)[C@@]1(C)C(=O)[C@H](O)C3=C(C)[C@@H](OC(=O)[C@H](O)[C@@H](NC(=O)OC(C)(C)C)c4ccccc4)C[C@@](O)([C@@H](OC(=O)c4ccccc4)[C@H]21)C3(C)C [Docetaxel],0.565
16,COc1ccc(Cl)cc1C(=O)NCCc1ccc(S(=O)(=O)NC(=O)NC2CCCCC2)cc1 [Glyburide (Glibenclamide)],1.02
17,CC(C)(C)c1cc(C(C)(C)C)c(NC(=O)c2c[nH]c3ccccc3c2=O)cc1O [Ivacaftor (VX-770)],0.533
18,Cc1cnc(NC(=O)C2=C(O)c3ccccc3S(=O)(=O)N2C)s1 [Meloxicam],1.17
19,CC(C(=O)O)c1cccc(C(=O)c2ccccc2)c1 (stereo not given) [Ketoprofen],0.757
20,O=C(N[C@H](CO)[C@H](O)c1ccc([N+](=O)[O-])cc1)C(Cl)Cl [Chloramphenicol],0.706

row,Structure (SMILES),relative cell viability
1,CNC(=C[N+](=O)[O-])NCCSCc1ccc(CN(C)C)o1 [Ranitidine Hydrochloride],1.1
2,C[C@H](N[C@@H](CCc1ccccc1)C(=O)O)C(=O)N1CCC[C@H]1C(=O)O [Enalaprilat Dihydrate],0.862
3,c1ccc2c(CC3=NCCN3)cccc2c1 [Naphazoline HCl],0.868
4,CO[C@H]1C[C@@H]2CC[C@@H](C)[C@@](O)(O2)C(=O)C(=O)N2CCCC[C@H]2C(=O)O[C@H]([C@H](C)C[C@@H]2CC[C@@H](O)[C@H](OC)C2)CC(=O)[C@H](C)/C=C(\C)[C@@H](O)[C@@H](OC)C(=O)[C@H](C)C[C@H](C)/C=C/C=C/C=C/1C [Rapamycin (Sirolimus)],0.735
5,Cc1ccc(NC(=O)c2ccc(CN3CCN(C)CC3)cc2)cc1Nc1nc(-c2cccnc2)cs1 [Masitinib (AB1010)],0.602
6,C[C@]12CC[C@@H]3c4ccc(O)cc4CC[C@H]3[C@@H]1CC[C@@H]2O [Estradiol],1.13
7,COC(=O)Nc1nc2cc([S+]([O-])c3ccccc3)ccc2[nH]1 (stereo not given) [Oxfendazole],1.04
8,Cc1cn([C@H]2C=C[C@@H](CO)O2)c(=O)[nH]c1=O [Stavudine (d4T)],0.893
9,OCCOCCN1CCN(C2=Nc3ccccc3Sc3ccccc32)CC1 [Quetiapine Fumarate],1.13
10,COC(=O)[C@H](c1ccccc1Cl)N1CCc2sccc2C1 [Clopidogrel],0.983
11,CCCCC1C(=O)N(c2ccccc2)N(c2ccccc2)C1=O [Phenylbutazone],0.899
12,NS(=O)(=O)c1cc2c(cc1Cl)NC(C(Cl)Cl)NS2(=O)=O (stereo not given) [Trichlormethiazide],0.981
13,CC1(C)O[C@@H]2[C@@H](CO[C@@]3(COS(N)(=O)=O)OC(C)(C)O[C@@H]23)O1 [Topiramate],0.921
14,CCCOc1ccc(C(=O)OCCN(CC)CC)cc1N [Proparacaine HCl],0.992
15,Cc1ccc(C)c(OCCCC(C)(C)C(=O)O)c1 [Gemfibrozil],1.02
16,COc1cc([C@@H]2c3cc4c(cc3[C@@H](O[C@@H]3O[C@@H]5CO[C@@H](c6cccs6)O[C@H]5[C@H](O)[C@H]3O)[C@H]3COC(=O)[C@H]23)OCO4)cc(OC)c1O [Teniposide],1.08
17,Cc1[nH]c2ccccc2c1CCNCc1ccc(/C=C/C(=O)NO)cc1 [Panobinostat (LBH589)],1.08
18,CC(C)C[C@H](NC(=O)[C@@H](NC(=O)c1cccc(-c2ccccc2)n1)[C@@H](C)O)B(O)O,1.1
19,CC(C(=O)O)c1ccc(-c2ccccc2)c(F)c1 (stereo not given) [Flurbiprofen],1.04
20,Nc1cccc2c1CN(C1CCC(=O)NC1=O)C2=O (stereo not given) [Lenalidomide (CC-5013)],1.04
